High-throughput results as filed in PubChem BioAssay.
Most compounds without a hit are left out; they make up all but 2.5% or so of the library.
Cruzain inh Det = inhibitors of Trypanosoma cruzi cruzain with detergent; Potency, µM, for inactives: max response, negative = inhibition, hits mostly inhibitors; actives 0.43% (n = 200,000); purified cruzain, Z-FR-AMC fluorescence, 0.01% Triton;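 also: plate controls were neutral wells for no effect and buffer without enzyme for full effect; nearly all actives have a fitted effect of over 40% in size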
Target sequence (P25779 123-467 limits assumed): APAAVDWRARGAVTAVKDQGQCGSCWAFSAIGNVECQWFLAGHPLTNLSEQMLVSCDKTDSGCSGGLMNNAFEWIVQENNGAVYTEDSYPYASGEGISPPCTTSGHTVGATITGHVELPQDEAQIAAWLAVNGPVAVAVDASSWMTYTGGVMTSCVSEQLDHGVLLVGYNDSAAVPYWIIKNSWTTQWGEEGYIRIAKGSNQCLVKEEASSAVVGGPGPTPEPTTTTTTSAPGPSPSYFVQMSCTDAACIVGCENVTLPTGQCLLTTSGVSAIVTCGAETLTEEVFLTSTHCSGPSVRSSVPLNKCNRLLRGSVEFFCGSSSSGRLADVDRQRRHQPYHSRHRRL
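Detergent-containing arm of a paired screen for aggregation-based inhibition: 0.01% Triton X-100 present. Cruzain at 1.5 nM cleaved 2 uM Z-FR-AMC at pH 5.5 with 5 mM DTT; AMC fluorescence gain over 60 s measured activity.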
Cruzain noTriton = cruzain (T. cruzi) inhibition without detergent; P25779; Potency, µM, without a hit: max response, negative = inhibition, most hits filed as inhibitors; actives 2.3% (n = 200,000); purified cruzain, Z-FR-AMC fluorescence, no detergent;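 also: plate controls were enzyme without inhibitor for no effect and buffer without enzyme for full effect; nearly all actives have a fitted effect of over 40% in size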
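Purified cruzain at 1.5 nM, pre-incubated 15 min with compound at room temperature in 100 mM sodium acetate pH 5.5, 5 mM DTT, 0.00005% Triton X-100. Reaction started with 2 uM Z-FR-AMC; AMC fluorescence increase over 60 s gives rate.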
The depositor's hits bear a star; ? = inconclusive. Calls follow the shape of the dose curve; as a rule, active = well fitted curve in the direction sought with a large enough effect; inconclusive = small, poorly fitted or top-dose-only effect, or another doubt; inactive = no such curve, though single readings can be large; an effect the other way counts as inactive or inconclusive. Potency is read from the fitted curve at half-maximal effect.

SMILES	Cruzain inh Det	Cruzain noTriton
O=C(Cc1nnc(NC(=O)Nc2ccccc2)s1)NCc1ccccc1	-2%	-75%
CCSc1nnc2c(n1)OC=Nc1ccc(Br)cc1-2	-6%	-16%
O=C(Cn1nnc(-c2ccccc2)n1)NCc1ccco1	1%	-1%
CCOc1ccc(S(=O)(=O)c2c(C(=O)c3ccc(C)c(C)c3)cnc3ccccc23)cc1	-3%	20µM*
O=C(Cc1ccccc1)NNC(=O)Nc1ccc(Cl)c(Cl)c1	0%	-1%
O=C(COC(=O)c1ccc(Cl)c(S(=O)(=O)N2CCc3ccccc3C2)c1)Nc1ncc(Cl)cc1Cl	0%	20µM*
Cc1cc(C(=O)COC(=O)Cc2n[nH]c(=O)c3ccccc23)c(C)n1-c1ccc2c(c1)OCCO2	-4%	16µM*
Nc1c(S(N)(=O)=O)cc(S(N)(=O)=O)cc1S(N)(=O)=O	0%	5%
COc1cccc(CCNC(=O)c2cnc3sc(N4CCCCCC4)nn3c2=O)c1	-1%	14%
Cc1cccc(CSc2nc(N)c(C#N)c(-c3cccs3)c2C#N)c1	-5%	25µM*
Cn1cc(-c2cc3n(n2)CCC(=O)N3CC(=O)NCc2ccc(Cl)cc2)c2ccccc21	-3%	?
O=c1oc2ccccc2c2c1C(c1ccc(Cl)cc1)Nc1ccc3ccccc3c1-2 (stereo unspecified)	0%	4µM*
O=C(CSc1nc2ccccc2s1)N1CCCCC1	-3%	-6%
CCn1nnc(NC(=O)c2ccc(-c3ccc(Cl)cc3)o2)n1	-9%	-15%
Cc1ccc(S(=O)(=O)Nc2ccccc2C(=O)OC(C)C(=O)Nc2ccc3ccccc3c2)cc1[N+](=O)[O-] (stereo unspecified)	-4%	7.9µM*
COC(=O)c1ccc(CSc2nc3ccc(Cl)cc3[nH]2)o1	5%	-8%
COc1ccc(CCNC(=O)c2cc3c(s2)-c2ccccc2OC3)cc1OC	-25%	?
COC(=O)CCC(=O)NC(=S)Nc1sc(C)c(C)c1C(N)=O	-1%	?
Cc1ccccc1CNC(=O)c1cc2cc(S(=O)(=O)N3CCCCC3)ccc2n1C	-2%	?
O=C(COc1ccc(Cl)cc1)NCCc1csc(-c2cccc(F)c2)n1	-10%	-2%
CCOc1ccc(NC(=O)Cn2cc(C(=O)c3ccc(CC)cc3)c(=O)c3ccc(C)nc32)cc1	3%	2%
CCN(CC)c1ccc(NC(=O)Cn2cc3c(n2)CCCC3)c(C)c1	0%	5%
COC(=O)c1ccc(CSc2nc3scc(-c4cccs4)c3c(=O)[nH]2)o1	-7%	16µM*
COc1ccc(N2C(=O)CSC23C(=O)N(Cc2ccccc2F)c2ccccc23)cc1Cl (stereo unspecified)	-8%	?
Cc1nc(NC(=O)c2ccco2)sc1-c1csc(Nc2ccc(Cl)cc2Cl)n1	-3%	13µM*
SMILES	Cruzain inh Det	Cruzain noTriton
COc1ccccc1NC(=O)C1=C(C)Nc2nc3ccccc3n2C1c1ccccc1Cl (stereo unspecified)	-4%	0%
Cc1cccc2cc(C#N)c(SCC(=O)NNC(=O)Cc3ccccc3)nc12	5%	25µM*
N#C/C(=C(\O)C(=O)O)c1ccc(-c2cccc3ccccc23)cc1	5%	5%
O=C(COC(=O)c1cccs1)Nc1ccccc1	2%	-1%
O=C(CSc1nnc(-c2cccc(S(=O)(=O)N3CCCCC3)c2)o1)c1ccc[nH]1	0%	16µM*
O=C(CSc1nnc(COc2ccc3c(c2)CCCC3)o1)Nc1ccc(F)cc1	2%	25µM*
CC(C)C1=C[C@@]23CC[C@@H]4[C@](C)(CCC[C@@]4(C)C(=O)O)[C@@H]2C[C@@H]1[C@@H](C(=O)O)[C@@H]3C(=O)O	1%	2%
N#CC1(Cc2ccc([N+](=O)[O-])cc2)c2ccccc2C=CN1C(=O)c1ccccc1 (stereo unspecified)	-3%	25µM*
COc1ccc(Cl)cc1-n1c(/C=C/c2cccc3ccccc23)nc2ccccc2c1=O	0%	32µM*
COc1ccccc1CNC(=O)CC1N=C2c3ccccc3N=C(SCC(=O)Nc3ccc(F)cc3)N2C1=O (stereo unspecified)	-3%	?
O=C1NC(=S)S/C1=C\c1ccc(SCc2ccco2)o1	16µM*	?
COc1ccc2c(Sc3ccc(C)cc3)c(C(=O)NCCc3ccccc3)[nH]c2c1	-3%	16µM*
O=C(c1cnc(N2CCOCC2)c2ccccc12)N1CCN(c2ccccc2)CC1	-2%	10%
CCc1cc2c(cc3c(=O)n(CC(=O)NCc4cc(Br)ccc4OC)ncn32)s1	5%	24%
O=C(Cn1c(=O)c2ccccc2n(CC(=O)Nc2ccccc2F)c1=O)NCCc1ccccc1	1%	-16%
O=C(Nc1nc(-c2ccccc2)cs1)c1cccnc1	3%	-7%
CCc1c(-c2ccccc2)nc2ccccc2c1C(=O)NCc1ccc(C)cc1	0%	9%
Cc1ccccc1NC(=O)/C(C#N)=C/c1ccc(Cl)cc1Cl	0%	-3%
Cc1cccc(N2CCN(S(=O)(=O)c3c(C(=O)N4CCC(C)CC4)c(C)n(C)c3C)CC2)c1C	-7%	?
Cc1ccc(N2C(=O)[C@@H]3[C@H](C2=O)[C@H]2C=C(C(=O)c4ccccc4)C=CN2[C@@H]3C(=O)c2ccc(Cl)cc2)cc1	-1%	3.2µM*
O=C(COc1ccc2ccccc2c1Br)NC(=S)Nc1cccc(CO)c1	-7%	32µM*
O=c1c(-c2ccc(F)c(F)c2)nc2cncnc2n1Cc1ccccc1Cl	-7%	-20%
CCOc1ccc(N/N=C(/C#N)C(N)=O)cc1	-9%	-21%
CCOC(=O)c1c(C)[nH]c(C)c1S(=O)(=O)N1CCCC(C(=O)N2CCN(c3ccc(Cl)cc3)CC2)C1 (stereo unspecified)	-2%	?
Cc1ccc(-c2nc3ccccc3o2)cc1NC(=S)NC(=O)c1cc2ccccc2o1	-1%	6.3µM*
SMILES	Cruzain inh Det	Cruzain noTriton
COc1ccc(N2CCN(Cc3cccn3-c3nnc(N4CCN(C5CCCCC5)CC4)s3)CC2)cc1	-2%	-8%
COc1ccc(CCn2c(=O)c3cccnc3n(CC(=O)Nc3ccc(C)cc3C)c2=O)cc1OC	-2%	1%
Cc1ccc(C)c(N2CCN(C(=O)C(C)n3c(C)c4cnn(-c5ccccc5)c(=O)c4c3C)CC2)c1 (stereo unspecified)	-2%	-4%
CCOc1ccccc1-n1nnnc1SCC(=O)Nc1cc2oc3ccccc3c2cc1OC	4%	7.9µM*
O=C(Nc1ccc(Cl)cc1)Nc1nnc(Cc2ccc([N+](=O)[O-])cc2)s1	-2%	7.9µM*
Cc1ccc(Cl)cc1Nc1nc(-c2sc(NC(=O)c3ccco3)nc2C)cs1	-3%	25µM*
C=CCn1c(-c2ccccc2)c[nH]c1=S	2%	7%
Cc1ccc2nc3c(cc(C(=O)NCc4cccnc4)c(=N)n3C(C)C)c(=O)n2c1	32µM*	?
O=C(Cn1c(SCCOc2ccccc2Cl)nc2ccccc21)N1CCCCC1	-3%	-5%
Cc1ccc(Cn2ccc(NC(=O)c3cc(-c4ccc(F)cc4)on3)n2)cc1	8%	20µM*
Cc1cc(O)c(C(C)(C)C)cc1Sc1cc(C(C)(C)C)c(O)cc1C	11%	-13%
Cc1nn(C(C)(C)C)c(OC(=O)C(C)(C)C)c1Sc1ccccc1	-9%	2%
Cc1ccc(C)c(NC(=O)CSc2nncn3c2cc2sccc23)c1	-1%	6%
CC(=O)c1ccc(NC(=O)COC(=O)CCC(=O)c2cccs2)cc1	-1%	-1%
Cc1ccc(N2C(=O)CS(=O)(=O)C23C(=O)N(C)c2ccccc23)cc1F (stereo unspecified)	-2%	-25%
CSC[C@@H]1NC(=S)N(c2ccc(C)cc2)C1=O	-1%	13µM*
